Here are results for 39 molecules from PubChem BioAssay.

Structures are written as SMILES. Values joined by “and” are separate entries in the source; they are usually repeats but may differ in a detail not shown here. Identical values can stand only once.

The experiment can be described thus: compound effects on hepatocellular carcinoma cell viability – HepG2, calcein-AM fluorescence, 48 h, basal, profiling panel (AID 1164). Further: test concentration not given here. The note with it: higher = more signal.
As to `CO[C@H]1COC(=O)CC=C[C@@H](C)COC(=O)[C@H](CCSC)NC(=O)CC=C[C@@H]1C`, the z-score was -0.442 and 0.338.

Turning to `C=CCN(CCCCC)C(=O)C1N(C(C)(C)CO)C(=O)C2C(C(=O)O)C3C=CC21O3` (centres undefined), the z-score was 0.174 and -0.209.

In the case of `C=CCN1C(=O)[C@]2(O[C@H](CCn3cc(CCO)nn3)[C@@H]([Si](C)(C)c3ccc(OC)cc3)[C@@H]2C)c2cc(N3C(=O)c4cccc5cccc3c45)ccc21`, the z-score is -4.65 and -4.73.

As for `CCC[C@@H]1C[C@@]1(CCC)[C@@H](NC(=O)c1ccc(-c2ccccc2)cc1)c1cccc(Cl)c1`, the z-score is -2.12 and 1.52.

Consider `C[C@@H]1CC[C@H]2C(=O)O[C@H](CN=[N+]=[N-])CN2[C@H]1c1ccc(Br)cc1`, for which the z-score is -2.75 and -0.113.

Turning to `C[C@@H]1CN2[C@@H](CC[C@@H](C)[C@@H]2c2ccc(Br)cc2)C(=O)O1`, the z-score is -0.163 and 0.959.

As for `COc1ccc(O[C@H]2C=C[C@@H](c3ccccc3)O[C@@H]2COC(=O)CCC(C)=NO[C@H](C)c2cn([C@H](CO)Cc3ccccc3)nn2)cc1`, the z-score is -1.06 and -0.619.

For `CON(C)C(=O)c1nnc2c3ccccc3n(S(=O)(=O)c3ccc(C)cc3)c2n1`, the z-score is -1.33 and -0.298.

Regarding `COc1ccc(COC(=O)NN=C2C[C@@H](O)[C@@H](O)[C@@H]3[C@@H]4C(=O)N(C(C)(C)C)C(=O)[C@@H]4CC[C@H]23)cc1`, the z-score was 0.89.

Take `COC(=O)C1=C(C)N(Cc2ccccc2)[C@]23O[C@](C(=O)OC)(C(=O)N2[C@@H]1c1ccccc1)[C@@H](C(=O)OC)[C@H]3C(=O)OC`: the z-score is 0.209 and 1.32.

For `C[C@@H]1CC[C@H]2C(=O)NC[C@@H](O)CN2[C@H]1c1ccc(Br)cc1`, the z-score was -0.141 and 0.284.

Consider `C#CCCCON=C1C[C@@H](O)[C@@H](O)[C@@H]2[C@@H]3C(=O)N(C4CCCCC4)C(=O)[C@@H]3CC[C@H]12`, for which the z-score was 1.15.

With `C[C@@H]1CC[C@@H](C(=O)O)N[C@H]1c1ccc(-c2ccco2)cc1`, the z-score was 0.229.

Take `C=CCN(C(=O)C1N(C(C)(C)CO)C(=O)C2C(C(=O)O)C3C=CC21O3)C(C)(C)C` (centres undefined): the z-score is 0.384 and 0.816.

Turning to `C=CCN(C(=O)C(c1cccs1)N(C(=O)/C=C\C(=O)O)c1ccc(CCO)cc1)C(C)(C)C` (centres undefined), the z-score is -0.0749 and -0.55.

Take `Cc1ccc(S(=O)(=O)N[C@H]2COC(=O)[C@@H](Cc3ccccc3)NC(=O)[C@@H](C)COC(=O)CC=C[C@@H]2C)cc1`: the z-score is 0.364 and -1.68.

As for `CC(C)[Si]1(C(C)C)OCc2cc(CCCc3cc4c(c(CCc5ccccc5)n3)[Si](C(C)C)(C(C)C)OC4)nc(CCc3ccccc3)c21`, the z-score is -0.661 and -0.566.

Turning to `O=c1n(-c2ccccc2)c(=O)n2n1CC[C@@H]1C(=NOC[C@@H](O)COCc3ccco3)[C@H]3O[C@H]3[C@@H](O)[C@@H]12`, the z-score was -0.0728 and -0.713.

As for `O=C1C[C@]2(c3ccc([N+](=O)[O-])cc3)C(=O)N(Cc3ccccc3)c3cc(CO)ccc3[C@H]2N1C1CCCCC1`, the z-score is -1.3 and 0.0974.

Turning to `CCOC(=O)[C@H](CC(C)C)NC(=O)CCC1CC(OC(=O)NCc2cccc3ccccc23)CC2(CCCC(COC(=O)NCc3ccccc3)O2)O1` (some centres undefined), the z-score is -0.435.

`CCOC(=O)c1ccc(NC(=O)O[C@H]2[C@H](OC(=O)Nc3ccccc3)[C@H](OC(=O)Nc3ccccc3)[C@@H](OC)O[C@@H]2CO)cc1`: the z-score was -1.02 and -1.9.

With `CC[C@@H]1C(Sc2ccccc2)C(C(=O)O)[C@H](c2ccc(C)cc2)N1S(=O)(=O)c1ccc(C)cc1` (some centres undefined), the z-score was 0.364 and 0.126.

With `CCCC[C@@H]1CN2[C@@H](CC[C@@H](C)[C@@H]2c2ccc(Br)cc2)C(=O)O1`, the z-score is 0.537 and -0.336.

On to `C=CCN(CCCCC)C(=O)C(c1cccs1)N(C(=O)/C=C\C(=O)O)c1ccc(CCO)cc1` (centres undefined), for which the z-score was 0.877 and 1.59.

Regarding `C=C(C)C(=O)OC[C@@H]1CN2[C@@H](CC[C@@H](C)[C@@H]2c2ccc(Br)cc2)C(=O)O1`, the z-score was 1.08.

Regarding `COC(=O)C1=C2N(Cc3ccccc3)C(C)=C(C(=O)OC)[C@@H](c3ccccc3)N2C(=O)[C@](O)(C(=O)OC)C1`, the z-score is -0.102 and 0.511.

In the case of `C=C[C@@H](C)[C@@H](O)c1ccc(OCCO)cc1`, the z-score is -0.976 and 0.692.

`C=CCN(Cc1ccccc1)C(=O)C1N(C(C)(C)CO)C(=O)C2C(C(=O)O)C3C=CC21O3` (centres undefined): the z-score was -1.11 and 0.0167.

On to `C=CCN(C(=O)C1N(C(C)(C)CO)C(=O)C2C(C(=O)O)C3C=CC21O3)c1ccc(OC)cc1` (centres undefined), for which the z-score was -0.394 and -0.112.

For the molecule `COC(=O)c1c2oc(c1C(=O)OC)C(=O)N[C@@H](Cc1ccccc1)Cn1cc(nn1)C1(CCCCC1)NC(=O)N[C@H](CO)CC2`, the z-score was 0.893 and 0.0236.

Take `C=C[C@H](C)[C@H](O)c1ccc(O)c2ccccc12`: the z-score was -0.461 and 0.756.

As to `CCOC(=O)C[C@H]1[C@H](OC(=O)c2ccccc2-c2ccccc2)[C@@H](NC(=O)Cc2ccc(OC)cc2)c2cc(OCCCO)ccc2N1C(=O)c1ccc2ccccc2n1`, the z-score was 0.633 and 0.244.

Consider `CC(C)OC(=O)C=C1C[C@@H](c2ccccc2)O[C@@H](c2ccccc2)O1`, for which the z-score is 1.57 and 0.805.

For the molecule `COC(=O)C1=C(C)N(Cc2ccccc2)C2=C(C(=O)c3ccccc3)[C@H](c3ccccc3)[C@@](O)(C(=O)OC)C(=O)N2[C@@H]1c1ccccc1`, the z-score is 0.217 and 1.26.

Turning to `COC(=O)[C@@]1(Cc2ccc(F)cc2)[C@H]2c3cc(C(=O)N4CCCC4)n(Cc4c(CO)[nH]cc(C)c4=O)c3C[C@H]2CN1C(=O)c1ccccc1`, the z-score was -0.272 and -0.426.

For `C[N+](C)(C)CCCCCCNC(=O)[C@H]1C[C@H]2C(=O)N[C@@H](CCCC[N+](C)(C)C)C(=O)N2[C@H]1c1ccc(O)cc1`, the z-score is -1.45 and -0.367.

With `CC(CO)N1C(=O)[C@@H]2C3C(=O)OCCC=C[C@H]3OC23C=CCN(CCN2CCOCC2)C(=O)[C@@H]13` (some centres undefined), the z-score was -1.36 and -0.421.

On to `CCCC[C@@H]1CN2[C@H](c3ccc(Br)cc3)[C@@H](C)CC[C@H]2C(=O)O1`, for which the z-score was 0.155 and 0.493.

On to `CO[C@H]1COC(=O)CC=C[C@H](C)[C@H](OC)COC(=O)[C@@H](C)COC(=O)CC=C[C@@H]1C`, for which the z-score was 0.0517 and 1.24.
